# Source: PubChem BioAssay (EPA / NIEHS)
# Inconclusive results are not listed. Where a structure was tested more than once in an assay, its records may differ in their call. Active and inactive are the calls of the source. The calls were made as follows: active = hit-call score of the fitted dose curve at least 0.9, where 1 is the maximum; inconclusive = response in the unintended direction; inactive = score below 0.9.
# What was measured:
# [1] = target: Voltage-gated inwardly rectifying potassium channel KCNH2 (Homo sapiens) (UniProt Q12809); experiment: NVS_IC_hKhERGCh: NovaScreen (NVS) Ion Channel Assay for human Potassium Channel ERG (KhERGCh) (AID 2283333)
# Summary of the method: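 Membranes from CHO cells expressing human ERG; displacement of radioligand measured by filtration and scintillation after 0.75 h. Single-concentration duplicate screen at 25 uM, then concentration-response for actives; DMSO baseline.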
# [2] = target: bovine Gamma-Aminobutyric Acid Type A Receptor Agonist (GABAR Agonist), GABRA1 (gene 780973) (UniProt P08219); experiment: NVS_LGIC_bGABAR_Agonist: NovaScreen (NVS) Ligand-Gated Ion Channel Assay for bovine Gamma-Aminobutyric Acid Type A Receptor Agonist (GABAR Agonist) (AID 2283338)
# Summary of the method: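 Radioligand binding to bovine cerebellar membranes in agonist format, read by filter-based scintillation counting after 1 h. Primary screen in duplicate at 25 uM, with actives followed in concentration series. Gain of signal versus DMSO.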
# [3] = target: T1, Estrogen receptor (Homo sapiens) + Estrogen receptor beta (Homo sapiens) (UniProt P03372+Q92731); experiment: OT_ER_ERaERb_0480: Odyssey Thera (OT) 8-hour HEK293T Protein-Complementation Assay for Estrogen Receptor-alpha/-beta Heterodimer (AID 2283352)
# Summary of the method: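 Increase in mean fluorescence intensity, measured by laser scanning plate cytometry, reported ER-alpha/ER-beta LBD complementation in HEK293T cells after 8 h chemical exposure. DMSO served as baseline; basal signal is low, punctate and cytoplasmic.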
# [4] = target: Androgen Receptor/SRC-1 Co-activator, AR (gene 367) (UniProt P10275); experiment: OT_AR_ARSRC1_0960: Odyssey Thera (OT) 16-hour HEK293T Protein-Complementation Assay for Androgen Receptor/SRC-1 Co-activator (AID 2283353);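 also: actives raise the signal above DMSO so potency reflects increased AR and SRC-1 complex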
# Summary of the method: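 Sixteen-hour cell assay: Venus halves fused to AR and SRC-1 in HEK293T report binding. Images at 488/635 nm give an N/C ratio in the 488 nm channel over ≥400 cells, analysed as signal increase over DMSO.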
# [5] = target: Androgen Receptor/SRC-1 Co-activator, AR (gene 367) (UniProt P10275); experiment: OT_AR_ARSRC1_0480: Odyssey Thera (OT) 8-hour HEK293T Protein-Complementation Assay for Androgen Receptor/SRC-1 Co-activator (AID 2283354);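 also: hits raise the complementation signal above DMSO so AC50 marks enhancers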
# Summary of the method: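 Split-Venus PCA, stable HEK293T, AR/SRC-1 fusions; 8 h exposure. Readout: 488nm N/C fluorescence ratio, ≥400 cells/image; fitted upward vs DMSO baseline.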
# [6] = target: T1, Estrogen receptor (Homo sapiens) + Estrogen receptor beta (Homo sapiens); experiment: OT_ER_ERaERb_1440: Odyssey Thera (OT) 24-hour HEK293T Protein-Complementation Assay for Estrogen Receptor-alpha/-beta Homodimer (AID 2283356);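 also: heteromer of ER alpha and ER beta binding domains; hits raise reporter fluorescence and both agonists and antagonists give an increase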
# Summary of the method: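 Heterodimerisation of ERα (aa 310-547) and ERβ (aa 263-489) ligand binding domains was tracked as fluorescence gain in stably transfected HEK293T cells following 24 h dosing, normalised to DMSO controls.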
# [7] = tested on: NCBI gene 100848466; experiment: NVS_NR_bPR: NovaScreen (NVS) Nuclear Receptor Binding Assay for bovine Progextron Receptor (PR) (AID 2283343);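 also: actives lower bound radioligand signal below DMSO meaning displacement of the label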
# Summary of the method: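 Scintillation counts of bound radioligand were read 18 hours after chemical addition to membranes extracted from bovine uterus. Displacement was scored as loss of signal relative to DMSO controls. Screening began at 25 uM in duplicate.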
# [8] = target: human Peroxisome Proliferator-activated Receptor alpha (PPARa), PPARA (gene 5465) (UniProt Q07869); experiment: NVS_NR_hPPARa: NovaScreen (NVS) Nuclear Receptor Binding Assay for human Peroxisome Proliferator-activated Receptor alpha (PPARa) (AID 2283359);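 also: activity means loss of TR-FRET signal versus DMSO baseline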
# Summary of the method: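 TR-FRET signal measured at 1 h post-dosing; loss-of-signal versus DMSO negative control taken as activity. Extracted gene-protein, cell-free format. Initial single-point duplicates at 25 uM, then concentration-response retests.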
# [9] = target: Retinoic acid receptor alpha (Homo sapiens) (UniProt P10276); experiment: NVS_NR_hRAR_Antagonist: NovaScreen (NVS) Nuclear Receptor Binding Assay for human Retinoic Acid Alpha Receptor Antagonism (RAR) (AID 2283358)
# Summary of the method: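 Read-out: time-resolved FRET binding signal, 2 h post-dose, cell-free extracted protein. Antagonism scored as signal loss versus DMSO negative control. Primary single-concentration screen at 25 uM in duplicate; concentration series for actives.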
# [10] = target: Estrogen receptor (Homo sapiens) (UniProt P03372); experiment: NVS_NR_hER: NovaScreen (NVS) Nuclear Receptor Binding Assay for human Estrogen Receptor (ER) (AID 2283348)
# Summary of the method: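 MCF7-derived receptor extract, radiolabelled ligand, competitive displacement. Read: scintillation counts at 18 h. DMSO = negative control/baseline. Primary 25 uM duplicate; follow-up concentration–response.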
# [11] = target: chimpanzee Androgen Receptor (AR), AR (gene 747460) (UniProt O97775); experiment: NVS_NR_cAR: NovaScreen (NVS) Nuclear Receptor Binding Assay for chimpanzee Androgen Receptor (AR) (AID 2283346);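 also: radioligand displacement from AR measured by scintillation counting in a cell-free assay; a loss of bound radioligand signal versus DMSO counts as binding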
# Summary of the method: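 Radioligand binding to chimpanzee AR expressed in Sf9/Sf21 cells, cell-free, measured 72 h after dosing by lysate-based scintillation counting. Loss of signal vs DMSO; initial duplicate screen at 25 uM, actives retested in concentration series.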
# [12] = target: Estrogen receptor beta (Homo sapiens) (UniProt Q92731); experiment: OT_ER_ERbERb_0480: Odyssey Thera (OT) 8-hour HEK293T Protein-Complementation Assay for Estrogen Receptor-beta/-beta Homodimer (AID 2283357);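 also: active means signal gain over DMSO baseline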
# Summary of the method: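 Homodimerization of ER-beta LBD measured by protein-fragment complementation in HEK293T; 8 h dosing; fixed, Draq5 counterstain; fluorescence intensity gain over DMSO baseline, positive fitting direction; laser scanning cytometry.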
# [13] = target: Estrogen receptor (Homo sapiens) (UniProt P03372); experiment: OT_ER_ERaERa_1440: Odyssey Thera (OT) 24-hour HEK293T Protein-Complementation Assay for Estrogen Receptor-alpha/-alpha Homodimer (AID 2283349);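 also: hits raise fluorescence above DMSO for agonists and antagonists alike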
# Summary of the method: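 Cells (HEK293T) carrying the fragment-tagged ERα LBD (aa 310-547) pair are treated with chemical for 24 hours. Nuclear and/or cytoplasmic fluorescence is then quantified on a laser scanning cytometer. Activity is scored as signal gain against DMSO.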
# [14] = target: Estrogen receptor (Homo sapiens) (UniProt P03372); experiment: OT_ER_ERaERa_0480: Odyssey Thera (OT) 8-hour HEK293T Protein-Complementation Assay for Estrogen Receptor-alpha/-alpha Homodimer (AID 2283351);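 also: rise in fluorescence from reassembled reporter fragments on ERα LBD homodimer in nucleus or whole cell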
# Summary of the method: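 Measures ERα LBD (aa 310-547) homodimer complementation in stably transfected HEK293T at 8 h post-dose, with fluorescence intensity quantified on a laser scanning cytometer relative to DMSO controls.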
# [15] = target: rat Mineralocorticoid Receptor (MR), Nr3c2 (gene 25672) (UniProt P22199); experiment: NVS_NR_rMR: NovaScreen (NVS) Nuclear Receptor Binding Assay for rat Mineralocorticoid Receptor (MR) (AID 2283355)
# Summary of the method: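 Radioligand displacement, scintillation readout; tissue source adrenalectomized rat brain supernatant. Read 24 h post-dose. Screened in duplicate at 25 uM, DMSO negative control, controls on every plate; actives re-run in concentration series.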
# [16] = target: bovine Estrogen Receptor (ER), ESR1 (gene 407238) (UniProt P49884); experiment: NVS_NR_bER: NovaScreen (NVS) Nuclear Receptor Binding Assay for bovine Estrogen Receptor (ER) (AID 2283345);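 also: actives lower the bound radioligand count which means they displace the ER ligand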
# Summary of the method: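 Cell-free radioligand binding with bovine uterine membrane extracts, read 18 hours after dosing by scintillation counting. Loss of signal versus DMSO baseline indicates displacement. Primary screen run in duplicate at 25 uM, actives followed in concentration series.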
# human Peroxisome Proliferator-activated Receptor alpha (PPARa), PPARA (gene 5465), sequence (Q07869 whole entry, looked up): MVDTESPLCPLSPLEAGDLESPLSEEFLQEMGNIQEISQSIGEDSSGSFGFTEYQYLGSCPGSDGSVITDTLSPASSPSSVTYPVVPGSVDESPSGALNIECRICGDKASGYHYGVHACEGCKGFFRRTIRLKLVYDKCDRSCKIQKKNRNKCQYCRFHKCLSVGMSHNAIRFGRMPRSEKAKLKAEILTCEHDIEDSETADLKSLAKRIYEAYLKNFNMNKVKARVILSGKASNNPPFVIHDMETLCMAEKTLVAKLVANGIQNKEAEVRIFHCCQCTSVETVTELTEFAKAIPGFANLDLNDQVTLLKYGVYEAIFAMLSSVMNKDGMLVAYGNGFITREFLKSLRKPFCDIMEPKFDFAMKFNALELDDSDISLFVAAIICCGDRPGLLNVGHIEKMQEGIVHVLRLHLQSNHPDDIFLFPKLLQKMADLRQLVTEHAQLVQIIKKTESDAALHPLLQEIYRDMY
# Estrogen receptor beta (Homo sapiens), sequence (Q92731 whole entry, looked up, the tested form may be a part): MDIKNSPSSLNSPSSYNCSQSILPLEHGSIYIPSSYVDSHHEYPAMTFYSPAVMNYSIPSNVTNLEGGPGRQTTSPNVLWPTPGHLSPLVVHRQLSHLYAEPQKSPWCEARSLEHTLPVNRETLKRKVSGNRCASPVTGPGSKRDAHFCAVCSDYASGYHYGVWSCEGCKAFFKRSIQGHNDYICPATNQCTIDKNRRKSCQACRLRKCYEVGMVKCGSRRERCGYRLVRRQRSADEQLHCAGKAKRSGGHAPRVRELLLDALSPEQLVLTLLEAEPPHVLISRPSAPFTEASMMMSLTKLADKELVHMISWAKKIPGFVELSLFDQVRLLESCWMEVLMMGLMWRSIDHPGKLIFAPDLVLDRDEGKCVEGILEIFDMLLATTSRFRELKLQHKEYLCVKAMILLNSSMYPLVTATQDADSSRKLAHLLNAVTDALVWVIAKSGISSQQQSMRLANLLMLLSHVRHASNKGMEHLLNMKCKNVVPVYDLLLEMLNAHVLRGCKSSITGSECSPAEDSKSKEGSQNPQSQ
# chimpanzee Androgen Receptor (AR), AR (gene 747460), sequence (O97775 whole entry, looked up): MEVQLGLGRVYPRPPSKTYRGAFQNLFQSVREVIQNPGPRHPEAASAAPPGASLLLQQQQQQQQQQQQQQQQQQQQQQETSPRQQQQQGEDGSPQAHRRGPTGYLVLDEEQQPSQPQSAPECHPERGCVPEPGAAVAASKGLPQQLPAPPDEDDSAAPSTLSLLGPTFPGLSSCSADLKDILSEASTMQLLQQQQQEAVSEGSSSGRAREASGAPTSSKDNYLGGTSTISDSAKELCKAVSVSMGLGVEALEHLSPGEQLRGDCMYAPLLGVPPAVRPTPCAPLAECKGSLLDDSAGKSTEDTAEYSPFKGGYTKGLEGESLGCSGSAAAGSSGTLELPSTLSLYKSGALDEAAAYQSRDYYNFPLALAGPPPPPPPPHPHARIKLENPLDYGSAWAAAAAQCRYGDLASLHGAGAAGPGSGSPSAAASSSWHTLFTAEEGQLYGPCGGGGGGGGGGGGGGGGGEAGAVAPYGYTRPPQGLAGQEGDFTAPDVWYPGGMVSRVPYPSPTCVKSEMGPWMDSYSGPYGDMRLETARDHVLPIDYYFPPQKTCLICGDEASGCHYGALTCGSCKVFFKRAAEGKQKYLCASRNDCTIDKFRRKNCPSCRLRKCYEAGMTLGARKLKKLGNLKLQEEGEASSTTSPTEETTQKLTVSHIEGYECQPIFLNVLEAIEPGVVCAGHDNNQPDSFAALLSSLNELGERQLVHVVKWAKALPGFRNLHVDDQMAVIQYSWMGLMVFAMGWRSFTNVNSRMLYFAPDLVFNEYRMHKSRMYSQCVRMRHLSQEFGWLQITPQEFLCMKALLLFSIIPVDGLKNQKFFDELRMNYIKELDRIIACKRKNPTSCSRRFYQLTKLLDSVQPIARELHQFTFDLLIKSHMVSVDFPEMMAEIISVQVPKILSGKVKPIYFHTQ
# Androgen Receptor/SRC-1 Co-activator, AR (gene 367), sequence (P10275 whole entry, looked up, the tested form may be a part): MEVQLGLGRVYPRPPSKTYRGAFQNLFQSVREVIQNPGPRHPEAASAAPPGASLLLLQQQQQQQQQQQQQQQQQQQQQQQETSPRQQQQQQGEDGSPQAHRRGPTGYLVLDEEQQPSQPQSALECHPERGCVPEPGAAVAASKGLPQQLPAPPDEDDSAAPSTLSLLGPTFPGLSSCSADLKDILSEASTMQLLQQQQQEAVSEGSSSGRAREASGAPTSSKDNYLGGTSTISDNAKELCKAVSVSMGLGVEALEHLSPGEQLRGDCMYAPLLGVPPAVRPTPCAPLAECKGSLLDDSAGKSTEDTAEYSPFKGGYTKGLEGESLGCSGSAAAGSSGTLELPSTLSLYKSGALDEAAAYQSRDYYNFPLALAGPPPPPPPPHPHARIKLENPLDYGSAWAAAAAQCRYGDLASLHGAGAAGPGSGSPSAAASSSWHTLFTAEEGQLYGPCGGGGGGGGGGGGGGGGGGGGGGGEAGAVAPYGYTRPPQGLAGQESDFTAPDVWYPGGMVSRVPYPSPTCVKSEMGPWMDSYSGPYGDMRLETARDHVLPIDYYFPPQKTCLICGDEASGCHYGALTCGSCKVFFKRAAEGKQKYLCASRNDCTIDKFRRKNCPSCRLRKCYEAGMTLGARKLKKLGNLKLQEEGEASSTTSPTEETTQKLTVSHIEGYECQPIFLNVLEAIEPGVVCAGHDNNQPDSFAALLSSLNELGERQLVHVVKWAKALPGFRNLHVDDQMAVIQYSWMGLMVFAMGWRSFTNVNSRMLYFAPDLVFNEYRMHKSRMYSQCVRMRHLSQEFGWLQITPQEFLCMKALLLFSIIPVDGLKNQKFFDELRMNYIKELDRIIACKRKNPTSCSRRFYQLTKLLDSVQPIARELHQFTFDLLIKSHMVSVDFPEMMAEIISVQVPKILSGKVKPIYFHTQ
# Estrogen receptor (Homo sapiens), sequence (P03372 whole entry, looked up, the tested form may be a part): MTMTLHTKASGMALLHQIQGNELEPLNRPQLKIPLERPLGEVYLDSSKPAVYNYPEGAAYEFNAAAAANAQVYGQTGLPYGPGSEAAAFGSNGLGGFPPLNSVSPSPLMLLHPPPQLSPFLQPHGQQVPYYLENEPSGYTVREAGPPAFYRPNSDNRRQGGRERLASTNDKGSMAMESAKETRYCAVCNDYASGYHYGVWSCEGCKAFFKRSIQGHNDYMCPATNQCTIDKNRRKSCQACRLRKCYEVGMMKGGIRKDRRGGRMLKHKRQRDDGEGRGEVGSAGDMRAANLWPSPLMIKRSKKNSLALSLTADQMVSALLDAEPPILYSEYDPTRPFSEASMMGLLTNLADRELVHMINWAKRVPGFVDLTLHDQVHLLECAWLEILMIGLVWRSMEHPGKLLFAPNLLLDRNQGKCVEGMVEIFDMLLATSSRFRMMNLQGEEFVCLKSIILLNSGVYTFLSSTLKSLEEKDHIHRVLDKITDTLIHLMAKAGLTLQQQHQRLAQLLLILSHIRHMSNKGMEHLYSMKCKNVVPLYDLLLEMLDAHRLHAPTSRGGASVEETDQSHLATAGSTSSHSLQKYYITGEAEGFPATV
# T1 sequence (P03372 whole entry, looked up, the tested form may be a part): as above
# T1 sequence (Q92731 whole entry, looked up, the tested form may be a part): as the sequence (Q92731 whole entry, looked up, the tested form may be a part) above
# Retinoic acid receptor alpha (Homo sapiens), sequence (P10276 whole entry, looked up): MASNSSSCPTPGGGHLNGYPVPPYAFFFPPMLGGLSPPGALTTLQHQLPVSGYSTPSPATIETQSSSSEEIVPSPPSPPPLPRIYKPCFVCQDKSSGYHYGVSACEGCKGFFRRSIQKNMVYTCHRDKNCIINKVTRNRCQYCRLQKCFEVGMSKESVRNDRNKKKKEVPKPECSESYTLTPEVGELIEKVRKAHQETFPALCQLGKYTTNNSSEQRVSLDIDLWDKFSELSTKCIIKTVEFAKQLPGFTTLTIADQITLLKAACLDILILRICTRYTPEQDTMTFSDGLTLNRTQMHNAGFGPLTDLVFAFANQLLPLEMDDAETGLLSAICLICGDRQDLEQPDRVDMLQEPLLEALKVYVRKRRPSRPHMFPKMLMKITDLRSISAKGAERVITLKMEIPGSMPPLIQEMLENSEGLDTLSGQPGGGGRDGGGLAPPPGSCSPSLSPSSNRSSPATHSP
compound,measurement,setting,value
O=C(CCCN1CCC(O)(c2ccc(Cl)cc2)CC1)c1ccc(F)cc1,outcome,[1],inactive
same,outcome,[2],inactive
CN(C)CCOC(c1ccccc1)c1ccccc1,outcome,[2],inactive
same,outcome,[3],inactive
same,outcome,[4],inactive
same,outcome,[5],inactive
same,outcome,[6],inactive
CCCCCCCCCCCCOS(=O)(=O)O,AC50,[7],25.5 µM (active)
CCCCc1oc2ccccc2c1C(=O)c1cc(I)c(OCCN(CC)CC)c(I)c1,outcome,[3],inactive
NC(=NCCCCCCN=C(N)/N=C(\N)Nc1ccc(Cl)cc1)/N=C(\N)Nc1ccc(Cl)cc1,AC50,[4],9.58 µM (active)
same,outcome,[5],inactive
same,AC50,[8],0.178 µM (active)
CCCCCCCCCCCC,AC50,[9],3.51 µM (active)
same,AC50,[8],7.45 µM (active)
NNc1nc(-c2ccc([N+](=O)[O-])cc2)cs1,outcome,[10],inactive
CC(C)[C@@H]1CC[C@@H](C)C[C@H]1O,AC50,[11],0.376 µM (active)
same,outcome,[4],inactive
same,outcome,[5],inactive
same,outcome,[12],inactive
CN(Cc1cnc2nc(N)nc(N)c2n1)c1ccc(C(=O)N[C@@H](CCC(=O)O)C(=O)O)cc1,outcome,[13],inactive
same,outcome,[14],inactive
same,outcome,[3],inactive
same,outcome,[4],inactive
same,outcome,[5],inactive
same,outcome,[15],inactive
same,outcome,[6],inactive
O=C(Nc1ccc(Cl)c(Cl)c1)c1cc(Cl)cc(Cl)c1O,AC50,[10],25 µM (active)
NS(=O)(=O)O,outcome,[12],inactive
CCCCCCC(C)(C)C(=O)O,outcome,[13],inactive
same,outcome,[14],inactive
same,outcome,[3],inactive
same,outcome,[4],inactive
same,outcome,[5],inactive
same,outcome,[6],inactive
same,outcome,[12],inactive
O=C(c1ccccc1)c1ccccc1,outcome,[4],inactive
same,outcome,[5],inactive
CCCCCCCCCCCCOC(=O)c1cc(O)c(O)c(O)c1,outcome,[16],inactive
same,AC50,[13],11.9 µM (active)
same,outcome,[14],inactive
same,AC50,[3],11.9 µM (active)
same,AC50,[6],11.9 µM (active)
same,outcome,[12],inactive
same,AC50,[9],36.9 µM (active)
CCCCCCCCCCCC(=O)O,outcome,[12],inactive
O=C(O)c1cccc(C(=O)O)n1,outcome,[13],inactive
same,outcome,[14],inactive
same,outcome,[3],inactive
same,outcome,[6],inactive
Cc1cc(C(C)(C)C)c(O)c(C(C)(C)C)c1,outcome,[12],inactive
CCCCCCCCCC=CCC1CC(=O)OC1=O (stereo unspecified),outcome,[13],inactive
same,outcome,[14],inactive
same,outcome,[3],inactive
same,outcome,[4],inactive
same,outcome,[5],inactive
same,outcome,[6],inactive
same,outcome,[12],inactive
CCC(C)c1ccccc1O (stereo unspecified),outcome,[12],inactive
NCCN,outcome,[13],inactive
same,outcome,[14],inactive
same,outcome,[8],inactive
O=S(=O)(O)c1ccccc1,outcome,[12],inactive
CCc1ccccc1O,outcome,[16],inactive
same,outcome,[10],inactive
same,outcome,[13],inactive
same,outcome,[14],inactive
same,outcome,[3],inactive
same,outcome,[6],inactive
same,outcome,[12],inactive
O=C1NS(=O)(=O)c2ccccc21,outcome,[12],inactive
same,outcome,[9],inactive
CC(C)(c1ccc(Oc2ccc(N)cc2)cc1)c1ccc(Oc2ccc(N)cc2)cc1,outcome,[11],inactive
Cc1cc(C(=C2C=CC(=Nc3ccc(S(=O)(=O)O)cc3)C=C2)c2ccc(Nc3ccc(S(=O)(=O)O)cc3)cc2)cc(S(=O)(=O)O)c1N,AC50,[11],15.5 µM (active)
same,outcome,[13],inactive
same,outcome,[14],inactive
same,outcome,[3],inactive
same,outcome,[4],inactive
same,outcome,[5],inactive
same,outcome,[6],inactive
same,outcome,[12],inactive
CC(O)COc1ccccc1 (stereo unspecified),outcome,[4],inactive
same,outcome,[5],inactive
same,outcome,[12],inactive
C[C@]12CC[C@@H]3c4ccc(O)cc4CC[C@H]3[C@@H]1C[C@@H](O)[C@@H]2O,outcome,[11],inactive
same,AC50,[12],0.552 µM (active)
CCCCCCCCCCCCCCC,outcome,[12],inactive
COc1cc([N+](=O)[O-])ccc1N,outcome,[13],inactive
same,outcome,[14],inactive
same,outcome,[3],inactive
same,outcome,[4],inactive
same,outcome,[5],inactive
same,outcome,[6],inactive
same,outcome,[12],inactive
CCCCc1ccc2ccccc2c1S(=O)(=O)O,outcome,[13],inactive
same,outcome,[14],inactive
same,outcome,[3],inactive
same,outcome,[4],inactive
same,outcome,[5],inactive
same,outcome,[6],inactive
same,outcome,[12],inactive
same,outcome,[8],inactive
CCCCCCCCCCCCCC[n+]1ccccc1,outcome,[10],inactive
CCC1CO1 (stereo unspecified),AC50,[11],5 µM (active)
CCCCC(CC)C(=O)O (stereo unspecified),outcome,[8],inactive
O=C1OC2(c3ccccc31)c1cc(I)c(O)c(I)c1Oc1c2cc(I)c(O)c1I,AC50,[11],21.6 µM (active)
same,outcome,[11],inactive
same,AC50,[9],19.7 µM (active)
Cc1cc(Cc2cc(C)cc(C(C)(C)C)c2O)c(O)c(C(C)(C)C)c1,outcome,[10],inactive
same,outcome,[13],inactive
same,outcome,[14],inactive
same,outcome,[6],inactive
same,outcome,[12],inactive
CC(=O)Nc1ccc(O)cc1,outcome,[4],inactive
same,outcome,[5],inactive
same,outcome,[12],inactive
NCc1cccc(CN)c1,outcome,[16],inactive
same,outcome,[10],inactive
same,outcome,[13],inactive
same,outcome,[14],inactive
same,outcome,[3],inactive
same,outcome,[6],inactive
same,outcome,[12],inactive
CCCCCCc1ccc(N)cc1,outcome,[16],inactive
same,outcome,[10],inactive
same,outcome,[13],inactive
same,AC50,[14],67.3 µM (active)
same,AC50,[3],30.1 µM (active)
same,outcome,[4],inactive
same,outcome,[5],inactive
same,AC50,[6],21.4 µM (active)
same,AC50,[12],50 µM (active)
CCCCCC(C)OC(=O)COc1ccc(Cl)c2cccnc12 (stereo unspecified),outcome,[16],inactive
same,outcome,[10],inactive
same,outcome,[13],inactive
same,outcome,[14],inactive
Cc1[nH]nc2c1N=C(c1ccccc1Cl)c1cc([N+](=O)[O-])ccc1N2,outcome,[12],inactive
